PINK1 expr mod – A Quantitative High throughput Screen to Identify Chemical Modulators of PINK1 Expression. 0.2% of 410,000 active. AID 624263, 2012. PINK1 immunofluorescence, high-content cytometry, 24 h. Potency, µM (series often up to 76.6 µM), inactives show top-dose activation (PINK1 increase), hits mostly activators; active = well fitted activation curve with a large enough effect; inconclusive = small, poorly fitted or top-dose-only effect; cell line not stated here; note: potency is the fitted concentration of half-maximal effect; % of control where 0% means no effect; nearly all actives have a fitted effect of over 65% in size
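Decision-based qHTS: stable cells, 24 h exposure to five compound concentrations, CCCP as control. Fixed cells stained for PINK1 plus nuclear, mitochondrial and cell markers, cytometer read.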
IL-2 act – qHTS of IL-2 Activators; IL-2 activation reporter assay, cell-based qHTS; stimulated with anti-CD3/CD4/CD28 beads; in transgenic mouse T cells; AID 652025, 2013; activation, % (series mostly up to about 46 µM); 0.065% of 360,000 active; in the data active = activation above about 50%; inconclusive = mostly about 30% to 49%; note: 0% is about no effect
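Readout is EGFP and DsRed signal by fluorescent plate cytometry after 18 h at 37 degrees C. Transgenic mouse T cells (750/well) received compound for 60 min before bead stimulation (anti-CD3, anti-CD4, anti-CD28); memory T cells served as non-tolerant control.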
RXFP1 antag – qHTS Assay for Antagonists of the Relaxin Receptor RXFP1 | Relaxin receptor 1 (Homo sapiens), Q9HBX9 | HEK293-RXFP1, relaxin-stimulated cAMP HTRF, 30 min; stronger effect = lower value | AID 1259400, 2018 | activity change, negative = inhibition, % at 57.5 µM | 0.59% of 350,000 active;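 active = activity change of -60% or lower, but not beyond a set lower limit; inconclusive = change between -60% and -40%, or beyond the set limit; inactive = change above -40%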; note: % is set by controls: 0 for no effect and ±100 for the full control effect
Target sequence (Q9HBX9 whole entry, looked up): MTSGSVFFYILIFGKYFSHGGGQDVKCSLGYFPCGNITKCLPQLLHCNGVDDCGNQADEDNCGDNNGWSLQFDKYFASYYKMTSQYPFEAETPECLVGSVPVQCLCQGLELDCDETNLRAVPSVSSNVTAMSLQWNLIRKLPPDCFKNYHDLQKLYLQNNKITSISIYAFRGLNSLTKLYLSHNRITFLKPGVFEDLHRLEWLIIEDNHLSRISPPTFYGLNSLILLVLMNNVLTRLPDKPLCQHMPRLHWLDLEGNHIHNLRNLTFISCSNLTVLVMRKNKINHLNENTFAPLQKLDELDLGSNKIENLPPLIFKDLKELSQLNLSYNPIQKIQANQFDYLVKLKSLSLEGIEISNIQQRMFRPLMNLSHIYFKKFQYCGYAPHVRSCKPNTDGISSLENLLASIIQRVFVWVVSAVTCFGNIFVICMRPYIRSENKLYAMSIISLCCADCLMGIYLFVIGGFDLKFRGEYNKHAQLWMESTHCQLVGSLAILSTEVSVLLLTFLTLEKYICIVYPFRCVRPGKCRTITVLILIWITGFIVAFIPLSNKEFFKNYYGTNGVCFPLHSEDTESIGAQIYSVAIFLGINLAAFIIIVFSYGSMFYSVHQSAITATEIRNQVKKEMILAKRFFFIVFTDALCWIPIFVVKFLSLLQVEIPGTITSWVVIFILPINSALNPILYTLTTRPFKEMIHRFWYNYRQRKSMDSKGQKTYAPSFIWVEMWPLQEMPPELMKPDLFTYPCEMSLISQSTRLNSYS
RXFP1 ag – qHTS Assay for Agonists of the Relaxin Receptor RXFP1; AID 2676, 2010; Relaxin receptor 1 (Homo sapiens), Q9HBX9; Potency, µM (doses to about 57.5 µM), for inactives: at the top dose activation, actives largely listed as activators; 0.3% of 370,000 active; HEK293T-RXFP1 cAMP TR-FRET, 30 min; response scale: percent of porcine relaxin response, buffer zero; note: potency is the fitted concentration of half-maximal effect; % is set by controls: 0 for no effect and ±100 for the full control effect; nearly all actives have a fitted effect of over 60% in size
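HEK293T cells stably expressing RXFP1 were pretreated with the PDE4 inhibitor Ro 20174, exposed to compounds for 30 min at 37C, lysed, and cAMP was read by TR-FRET. Data normalized to buffer (basal) and 29 nM porcine relaxin (100%).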
TCR act – Activators of T cell receptors: qHTS campaign. primary human leukocytes, anti-CD3, IL-2 HTRF, 48 h. Potency, µM (highest dose often 9.22 µM), without a hit: at the highest dose activation of IL-2 secretion, actives largely listed as activators. 330,000 tested, under 10 active. AID 504894, 2011; note: % of control where 0% means no effect
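IL-2 produced over 48 hr by a-CD3 bead-stimulated primary human leukocytes exposed to compounds was detected with a homogeneous time-resolved FRET immunoassay, 665nm acceptor signal after 320nm excitation.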
miR-21 act – qHTS Assay for Modulators of miRNAs and/orActivators of miR-21. AID 2288, 2010. 340,000 tested, under 10 active. HeLa miR-21 FLuc reporter, luciferase, 48 h. Potency, µM (top dose mostly 38.3 µM), inactives show at the top dose activity change, positive = activation, actives largely listed as activators;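 note: % of control where 0% means no effect; miR-21 action dims this reporter so a rising signal means less miR-21 action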
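HeLa cells endogenously expressing miR-21, stably carrying CMV-driven firefly luciferase with a downstream miR-21 binding site, 2000 cells/well. Titrations up to approximately 40 uM, 48 hours; luciferase luminescence read.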
* marks the source's active call; other numbers are inactive results; ? = inconclusive; / = no result shown; [ ] = remark or other dose. A selection: hits, their analogues and other compounds. The true share with any hit is near 0.78%. Unless noted, calls come from the whole dose curve; as a rule, active = well fitted curve in the direction sought with a large enough effect; inconclusive = small, poorly fitted or top-dose-only effect, or another doubt; inactive = no such curve, though single readings can be large; an effect the other way counts as inactive or inconclusive.

SMILES | PINK1 expr mod | IL-2 act | RXFP1 antag | RXFP1 ag | TCR act | miR-21 act
COc1cccc2cc(C(=O)C3=C(O)C(=O)N(Cc4ccco4)C3c3cccnc3)oc12 (stereo not given) | 0% | -2 | 8 | 25µM* | -5% | -2%
CCN(CCNCC(O)COCc1ccc(Cl)cc1)c1cccc(C)c1 (stereo not given) | -3% | -1 | -70* | 1% | 7% | 5%
Cc1ccc(S(=O)(=O)Oc2cccc(/C=N/n3cnnc3)c2)cc1 | 9% | -4 | / | 0% | 4%[46.1 µM] | -6%
Cc1ccc(NN2C(=O)C=C(c3ccc(Cl)cc3)C2=O)cc1 | -6% | -7 | -96* | 2% | -4% | 21%
O=C(c1nc2ncccn2n1)N1CCOc2ccc(C(O)C(c3ccccc3)c3ccccc3)cc2C1 (stereo not given) | 0% | / | / | / | / | /
COc1ccc(C(=O)NCC2Cc3c(F)ccc(-c4nc(C)cnc4C)c3O2)cc1F (stereo not given) | 0% | / | / | / | / | /
CCC(=O)N[C@@H]1c2ccccc2C2(CCN(Cc3cnc(N(C)C)s3)CC2)[C@H]1OC | -1% | / | / | / | / | /
CCN1CCN(c2cc(N3CCc4ccccc4C3)c(F)cc2[N+](=O)[O-])CC1 | -6% | -1 | -115* | 1% | -6%[46.1 µM] | 13%
O=C(CCCCCNc1nc(=S)[nH]c2ccccc12)NCCc1c[nH]c2ccccc12 | 0% | -5 | / | 5% | -1%[46.1 µM] | 0%
O=C1C=CC2C3C(=O)N(c4ccccc4)C(=O)C3C1N2Cc1ccccc1 (stereo not given) | -5% | -7 | -108* | / | -5% | /
CCN1C(=O)/C(=C/C=C2/SCCN2C)SC1=S | 15% | -1 | 9 | -1% | 3% | -66%
NC(=O)c1sc2nc3c(c(-c4ccco4)c2c1N)CCCC3 | 0% | 0 | -3 | 0% | 8% | 20%
O=C(N/N=C/c1ccccc1)c1cc(-c2ccc3c(c2)OCO3)n[nH]1 | 10% | 0 | -4 | 2% | 1%[46.1 µM] | -5%
CC(=O)Nc1ccc2[nH]c3ccccc3c2c1 | / | 0 | -7 | 1% | 2% | -17%
COc1ccc(CCn2c(O)cc3nn(-c4nc5ccccc5s4)c(=O)c-3c2C)cc1 | 2% | 5 | -70* | 0% | 1% | -7%
O=C1/C(=C/c2cccs2)SC(=S)N1N1CCOCC1 | -1% | -1 | -96* | 0% | 0% | -9%
O=S(=O)(c1ccccc1)c1nc(-c2ccco2)oc1N1CCOCC1 | -2% | 0 | 3 | 0% | 3% | -10%
Cc1cccc(NC(=O)COc2ccc3c(c2)CCC3)n1 | 2% | -1 | -14 | 1% | 1% | /
COc1ccc(OCC(O)CNC(C)c2ccccc2)cc1 (stereo not given) | 0% | 0 | 7 | 5% | -3% | -2%
N#Cc1ccccc1Cn1cc(/C=N/Nc2ccc([N+](=O)[O-])cn2)c2ccccc21 | 3% | 74* | -3 | 4% | 4% | -4%
C/C(=N/NC(N)=S)c1cc2ccc(O)cc2oc1=O | -1% | 1 | -5 | -2% | 2% | 9%
CN1/C(=C\C(=O)C[n+]2ccc3ccccc3c2)C(C)(C)c2ccccc21 | 45µM* | -1 | 11 | 1% | -7% | 29%
CCc1ccc(/C=C/c2c[nH]c3ccccc23)[n+](CC)c1 | 32µM* | 10 | 1 | 0% | 9%[46.1 µM] | ?
COc1ccc(C2C(C(=O)c3ccco3)=C(O)C(=O)N2Cc2cccnc2)cc1OC (stereo not given) | / | 1 | 3 | 2% | -3% | -14%
CC(C)c1c(C(=O)NCc2ccncc2)cnn1-c1nccc(-c2cccs2)n1 | -1% | / | / | / | / | /
SMILES | PINK1 expr mod | IL-2 act | RXFP1 antag | RXFP1 ag | TCR act | miR-21 act
CCCOc1ccc(C2C(C(=O)c3ccco3)=C(O)C(=O)N2CCN2CCOCC2)cc1OC (stereo not given) | / | / | / | 4% | / | -3%
CC(NC(=O)Cn1ncc(Cl)c(Cl)c1=O)C12CC3CC(CC(C3)C1)C2 (stereo not given) | -3% | -2 | -100* | 0% | 8%[46.1 µM] | ?
CCS(=O)(=O)N1CCC(C(=O)NCCc2ccc(OC)c(OC)c2)CC1 | 10µM* | 0 | 0 | -2% | / | 0%
O=C(NCCc1csc(-c2ccc(F)cc2)n1)c1cccs1 | 0% | / | -61* | 1% | / | 12%
CCN(CC)C(=O)c1sc2[nH]c(=S)n(-c3ccccc3)c(=O)c2c1C | / | -2 | -67* | 11% | / | -6%
Fc1ccc(-c2cnn3c(-c4cccs4)ccnc23)cc1 | 15% | 106* | 0 | -3% | -1% | -44%
Cc1nn(C)cc1CN1CCOc2ccc(C(C)(O)COc3ccccc3)cc2C1 (stereo not given) | 0% | / | / | / | / | /
CNC(=O)[C@H]1O[C@@H](n2cnc3c(NCc4cccc(I)c4)ncnc32)[C@H](O)[C@@H]1O | -1% | 0 | / | 16µM* | 5% | /
Cc1ccc2[nH]c3c(c2c1)CN(C(=O)CC1(c2ccccc2)CC(=O)N(Cc2cccnc2)C1=O)CC3 (stereo not given) | 3% | / | / | / | / | /
CCOC(=O)C1=C(O)/C(=C/c2cn(CC(=O)N3CCCC3)c3ccccc23)SC1=Nc1ccccc1 | ? | 219* | -7 | 0% | 0%[46.1 µM] | -18%
O=C(CCCCCNc1nc(=S)[nH]c2ccccc12)NCCc1ccc(Cl)cc1 | 4% | -2 | -65* | 6% | 11% | 3%
O=C(NN1C(=O)c2ccccc2NC1c1ccc([N+](=O)[O-])o1)c1ccc([N+](=O)[O-])cc1 (stereo not given) | -2% | -3 | 23 | 2.8µM* | -5% | 18%
CC(=O)c1ccc(-c2cc(F)cc3c2OC(CNC(=O)C(C)N2CCOCC2)C3)s1 (stereo not given) | 2% | / | / | / | / | /
Cc1noc(-c2ccc(N(C)Cc3ccccc3)c([N+](=O)[O-])c2)n1 | 1% | / | / | 5% | / | -17%
CCOC(=O)c1ccc(NC(=O)CN(C)S(=O)(=O)c2ccc(OC)cc2)cc1 | 1%[38.3 µM] | 70* | -15 | 0% | -2% | -7%
C#Cc1cccc(NC(=O)c2ccc3c(c2)C(=O)N(Cc2cccnc2)C3=O)c1 | 2% | -1 | -88* | -1% | 1% | -3%
Cc1ncoc1C(=O)Nc1ccc(Oc2ccccc2)cc1 | -5%[38.3 µM] | -2 | 3 | 0% | 5% | -20%
CC(=O)c1ccc(F)c(-c2cc(C)cc3c2OC(CNC(=O)C(C)n2nc(C)cc2C)C3)c1 (stereo not given) | 1% | / | / | / | / | /
O=C(c1cccnc1)C1CCCN(Cc2ccc3c(c2)CN(C(=O)c2cccc(Cl)c2)CCO3)C1 (stereo not given) | 2% | / | / | / | / | /
N#C/C(=C\C=C\c1ccccc1)c1nc(-c2ccc3c(c2)OCO3)cs1 | ? | 95* | -7 | 1% | 2%[46.1 µM] | -5%
Cc1ncc2c(c1CNS(=O)(=O)c1cccs1)CCN(C(=O)/C=C/c1cc(F)cc(F)c1)C2 | 0% | / | / | / | / | /

High-throughput results as filed in PubChem BioAssay.
